Read-out in experiment [1]: Interleukin 6 (IL6), IL6 (gene 3569)
Nature of the experiment: BSK_BT_xIL6: BioMAP Diversity Plus: BT Assay for Interleukin 6 (IL6) Biomarker Activity (AID 2284228). The conditions noted are these: primary human B cells with PBMC. The essentials: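 Human B cell/PBMC co-culture; secreted IL-6 quantified by Luminex xMAP 24 h after chemical dosing, fitted relative to DMSO. Parallel PBMC viability by Alamar Blue after 1 h pretreatment, 20 ng/mL SEB and TSST-1, 90 h incubation.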

Read-out in experiment [2]: Interleukin 17A (IL17A), IL17A (gene 3605)
The experiment can be described thus: BSK_BT_xIL17A: BioMAP Diversity Plus: BT Assay for Interleukin 17A (IL17A) Biomarker Activity (AID 2284229). The conditions noted are these: primary human B cells with PBMC. The essentials: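 Co-culture of human B cells and PBMC, dosed for 24 h in 96-well format. Secreted IL-17A measured with Luminex xMAP; gain-direction fitting against DMSO as baseline.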

Read-out in experiment [3]: Tumor necrosis factor (Homo sapiens) (UniProt P01375)
The experiment can be described thus: BSK_BT_xTNFa: BioMAP Diversity Plus: BT Assay for Tumor necrosis factor alpha (TNF-alpha) Biomarker Activity (AID 2284230). The conditions noted are these: primary human B cells with PBMC. In outline:
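B cells with PBMC in co-culture, dosed and sampled at 24 h; secreted TNF-alpha measured by Luminex xMAP bead assay. Activity fitted in the gain direction against DMSO as negative control and baseline.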

Read-out in experiment [4]: Collagen I, COL1A1 (gene 1277)
Nature of the experiment: BSK_MyoF_CollagenI: BioMAP Diversity Plus: MyoF Assay for Collagen I Biomarker Activity (AID 2284238). As to conditions: primary human lung fibroblasts. In outline:
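Primary human lung fibroblasts (MyoF system) treated 24 h; Collagen I quantified by ELISA and fitted in positive direction against DMSO. Parallel SRB total-protein staining assessed overt cytotoxicity.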

Read-out in experiment [5]: Collagen III, COL3A1 (gene 1281)
The experiment can be described thus: BSK_MyoF_CollagenIII: BioMAP Diversity Plus: MyoF Assay for Collagen III Biomarker Activity (AID 2284239). The conditions noted are these: primary human lung fibroblasts. In outline:
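Primary human lung fibroblasts (BioMAP MyoF system) exposed 24 h. Collagen III measured by ELISA; positive-direction fit relative to DMSO.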

Read-out in experiment [6]: Interleukin 17F (IL17F), IL17F (gene 112744)
Nature of the experiment: BSK_BT_xIL17F: BioMAP Diversity Plus: BT Assay for Interleukin 17F (IL17F) Biomarker Activity (AID 2284243). As to conditions: primary human B cells with PBMC. The essentials: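 Human PBMC co-cultured with B cells, compound exposure 24 h; secreted IL-17F quantified by Luminex xMAP, referenced to DMSO control. PBMC viability measured in parallel by Alamar Blue reduction.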

Read-out in experiment [7]: Actin alpha 1 (ACTA1), ACTA1 (gene 58)
Nature of the experiment: BSK_MyoF_ACTA1: BioMAP Diversity Plus: MyoF Assay for Actin alpha 1 (ACTA1) Biomarker Activity (AID 2284244). As to conditions: primary human lung fibroblasts. In outline: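 Measured by ELISA: alpha-smooth muscle actin in human primary lung fibroblasts 24 h after dosing, with DMSO as baseline and upward signal change as the fitted direction.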

Read-out in experiment [8]: Interleukin 2 (IL2), IL2 (gene 3558)
The experiment can be described thus: BSK_BT_xIL2: BioMAP Diversity Plus: BT Assay for Interleukin 2 (IL2) Biomarker Activity (AID 2284245). The conditions noted are these: primary human B cells with PBMC. The essentials:
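Secreted interleukin-2 from human B cell/PBMC co-cultures, measured 24 h post-dosing by Luminex multiplex immunoassay. Upward-direction curve fitting against DMSO baseline.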

Read-out in experiment [9]: Basic fibroblast growth factor (bFGF), FGF2 (gene 2247)
The experiment can be described thus: BSK_MyoF_bFGF: BioMAP Diversity Plus: MyoF Assay for Basic fibroblast growth factor (bFGF) Biomarker Activity (AID 2284246). The conditions noted are these: primary human lung fibroblasts. The essentials: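 In this multiplexed cell system, lung fibroblasts (human primary) receive test chemical for 24 h before ELISA detection of bFGF; DMSO defines baseline and the analysis direction is positive.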

Read-out in experiment [10]: Collagen IV, COL4A1 (gene 1282)
Nature of the experiment: BSK_MyoF_CollagenIV: BioMAP Diversity Plus: MyoF Assay for Collagen IV Biomarker Activity (AID 2284247). As to conditions: primary human lung fibroblasts. In outline:
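Activity is scored as a signal increase over DMSO in an ELISA for Collagen IV, measured on human lung fibroblasts at 24 h after chemical treatment. Cytotoxicity is checked in parallel cultures by sulforhodamine B total-protein staining.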

The nature of experiment [11]: UKN4_HCS_LUHMES_cell_viability: Viability Assessment in the University of Konstanz (UKN) Leist Lab Neurite Outgrowth Assay in human LUHMES cells (UKN4) (AID 2284232). The essentials:
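Human dopaminergic-model LUHMES neurons were exposed to chemicals for 24 h after a 2-day differentiation. Viability was scored by imaging Hoechst H-33342 staining, with activity fitted in both directions relative to DMSO controls.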

Experiment [12] can be described thus: CCTE_Mundy_HCI_Cortical_NOG_NeuronCount: CCTE's Neurite Outgrowth Assay in rat cortical cells for Neuron Count, Mundy Lab (AID 2284236; active = hit-call score of the fitted dose curve at least 0.9, where 1 is the maximum;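 also: neurons counted by imaging betaIII-tubulin and Hoechst stained cortical cells; cells exposed to compound for about 48 hours before fixation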). In outline: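 Read-out: neuron number by high-content imaging of betaIII-tubulin (Alexa Fluor-488) and Hoechst-labelled rat primary cortical cells.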
Experiment [13] in a line: CCTE_Mundy_HCI_Cortical_NOG_BPCount: CCTE's Neurite Outgrowth Assay in rat cortical cells for Branch Point Count, Mundy Lab (AID 2284237).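 As to AC50: branch points counted about two days after chemical exposure.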 In outline:
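Measured 50.33 h after dosing, this morphology endpoint uses rat primary cortical cultures labelled for betaIII-tubulin. Branch points are quantified by high-content imaging, with DMSO as negative control and baseline.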

Experiment [14] in a line: CCTE_Mundy_HCI_hNP1_Casp3_7: CCTE's Caspase-Glo 3/7 Assay in human neuroprogenitor cells for Apoptosis, Mundy Lab (AID 2284240). The essentials:
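Apoptosis is scored by activated caspase-3/7 luminescence in WA09-derived neural progenitor cells, measured 26.5 h after chemical dosing. Values represent gain of signal relative to DMSO vehicle.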

Experiment [15] is described as follows: CCTE_Mundy_HCI_hNP1_CellTiter: CCTE's Cell Titer-Glo 2 Assay in human neuroprogenitor cells for Viability, Mundy Lab (AID 2284241; active = hit-call score of the fitted dose curve at least 0.9, where 1 is the maximum). The essentials:
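Human neural progenitor cells (hNP1, WA09-derived) were plated on poly-L-ornithine/laminin and grown 40 to 44 hours at 37 °C, 5% CO2 before chemical addition. Twenty-four hours later, ATP was measured by CellTiter-Glo luminescence; loss of signal versus DMSO indicates reduced viability.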
(ATP-based viability assays read luminescence as a measure of living cells.)

Experiment [16] in a line: CCTE_Mundy_HCI_Cortical_Synap_Neur_Matur_NeuronCount: CCTE's Synaptogenesis and Neurite Maturation Assay in rat cortical cells for Neuron Count, Mundy Lab (AID 2284242; active = hit-call score of the fitted dose curve at least 0.9, where 1 is the maximum;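 also: neuron number from Hoechst nuclei and MAP2 staining by high-content imaging; hits reduce neuron count versus DMSO baseline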). The essentials: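 Imaging-based neuron count in rat cortical cultures after chemical exposure from DIV 7 to DIV 12, with AraC added at DIV 5. Activity is fitted relative to DMSO.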

Results filed as inconclusive are left out. Activity calls are given as the source filed them. The calls were made as follows, unless noted: active = hit-call score of the fitted dose curve at least 0.9, where 1 is the maximum; inactive = score below 0.9.

Sequence of Tumor necrosis factor (Homo sapiens) (P01375 whole entry, looked up): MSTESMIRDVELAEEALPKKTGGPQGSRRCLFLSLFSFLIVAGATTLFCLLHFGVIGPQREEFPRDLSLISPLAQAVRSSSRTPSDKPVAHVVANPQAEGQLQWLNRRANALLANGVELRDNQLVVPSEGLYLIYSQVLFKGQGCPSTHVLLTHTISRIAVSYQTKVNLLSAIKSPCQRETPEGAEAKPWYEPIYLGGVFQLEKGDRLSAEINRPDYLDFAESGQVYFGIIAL

As to `CCCCCCCCCCCCN(C)C`, the outcome in [1], in experiment [2], in [3], in experiment [4], in experiment [5] and in [6] was inactive. Besides, the outcome in [7], in experiment [8], in [9] and in experiment [10] was inactive.
As usually defined, the AC50 is the midpoint of the concentration-response curve, whichever way the signal moves. Regarding `C=CC(Cl)CCl` (stereo not given), the outcome in experiment [1], in [2], in experiment [3], in experiment [5], in [6] and in experiment [7] was inactive. The result in experiment [8] and in [9] was inactive. The figures for the AC50 in experiment [4] and in experiment [10] were 0.0855 µM (active) and 0.0311 µM (active), respectively.
In the case of `Cc1cc(C(F)(C(F)(F)F)C(F)(F)F)ccc1NC(=O)c1cccc(I)c1C(=O)NC(C)(C)CS(C)(=O)=O`, the compound was classed as inactive in experiment [11], in experiment [12], in [13], in experiment [14] and in experiment [15].
As for `[Cl][Sn]([c]1ccccc1)([c]1ccccc1)[c]1ccccc1`, the AC50 is 0.456 µM (active) in [1]; 0.204 µM (active) in [2]; 0.495 µM (active) in experiment [3]; 0.0894 µM (active) in experiment [4]; 0.402 µM (active) in experiment [5]; 0.302 µM (active) in experiment [6]. The AC50 in experiment [7] is 0.102 µM (active); in experiment [8], 0.395 µM (active); in experiment [9], 0.324 µM (active); in experiment [10] it was 0.286 µM (active).
For `CC(C)(COCC1CO1)COCC1CO1` (stereo not given), the outcome in experiment [1], in [2], in experiment [3], in experiment [4], in [5] and in experiment [7] was inactive. Besides, the result in [8], in experiment [9] and in experiment [10] was inactive. Moreover, the concentration at half-maximal activity (AC50) in experiment [6] is 24.5 µM (active).
As for `NC(=O)c1ccc(N)nc1`, the call in [12], in experiment [14] and in experiment [15] was inactive. The AC50 in experiment [13] was 11.4 µM (active); in experiment [16], 7.58 µM (active).
In the case of `CC(C)=CC1C(C(=O)OCc2cccc(Oc3ccccc3)c2)C1(C)C` (stereo not given), the AC50 in experiment [1] is 11.2 µM (active); in [3], 20 µM (active); in experiment [6], 20 µM (active); in experiment [8], 20 µM (active). Moreover, the result in [2], in [4], in experiment [5], in [7], in [9] and in experiment [10] was inactive.
On to `O=C1C=CC(=O)c2ccccc21`, for which the AC50 is 0.499 µM (active) in experiment [1]; 0.482 µM (active) in experiment [2]; 0.812 µM (active) in experiment [3]; 4.3 µM (active) in experiment [4]; 4.13 µM (active) in experiment [5]; 0.61 µM (active) in [6]. Also, the half-maximal activity concentration (AC50) is 4.42 µM (active) in experiment [7], 0.714 µM (active) in [8], 4.17 µM (active) in [9] and 2.56 µM (active) in experiment [10].

Source of the values: PubChem BioAssay (EPA / NIEHS).
